Assay results: PubChem BioAssay AID1159580 (chemical genetic matrix, 2015)
Out of some 5,500 compounds screened, about 2,000 (36%) were called active. Another 18% or so got no clear call; they are omitted. Rule as the data show it: active = normalized growth mostly below about 0.91 (no sharp cut-off); inconclusive = no clear call, values can overlap the other calls; inactive = mostly above about 0.92. This is one part of the list.

Experiment: chemical genetic growth profiling, strain panel (AID 1159580);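 also: tested at 20 µM; growth read once vehicle control cultures reached saturation at 30 °C; 1 = growth at the plate median or of vehicle wells; lower values mean less growth of the strain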
Settings: growth OD

Measured: normalized growth

CC[C@@H](C(=O)[C@@H](C)[C@@H](O)[C@H](C)[C@@H]1O[C@@H]([C@@H](CC)C(=O)O)CC[C@@H]1C)[C@H]1OC2(C=C[C@@H](O)[C@]3(CC[C@@](C)([C@H]4CC[C@](O)(CC)[C@H](C)O4)O3)O2)[C@H](C)C[C@@H]1C (some centres undefined)
inactive: S. cerevisiae deletion strains, locus YKL009W, strain mrt4, hits give low values 0.934 | S. cerevisiae deletion strains, locus YKL068W, hits give low values 1.02 | S. cerevisiae deletion strains, locus YKL190W, strain CNB1, hits give low values 0.925 | S. cerevisiae deletion strains, locus YKR026C, strain gcn3, hits give low values 0.933 | S. cerevisiae deletion strains, locus YKR091W, strain srl3, hits give low values 0.937 | S. cerevisiae deletion strains, locus YLR058C, strain SHM2, hits give low values 0.935 | S. cerevisiae deletion strains, locus YLR320W, strain mms22, hits give low values 0.928 | S. cerevisiae deletion strains, locus YLR330W, strain CHS5, hits give low values 0.927 | S. cerevisiae deletion strains, locus YLR342W, strain FKS1 (second series), hits give low values 0.821 | S. cerevisiae deletion strains, locus YLR357W, strain rsc2, hits give low values 0.988 | S. cerevisiae deletion strains, locus YLR384C, strain iki3, hits give low values 0.954 | S. cerevisiae deletion strains, locus YML016C, strain PPZ1, hits give low values 0.978 | S. cerevisiae deletion strains, locus YMR058W, strain fet3, hits give low values 0.908 | S. cerevisiae deletion strains, locus YMR078C, strain ctf18, hits give low values 0.937 | S. cerevisiae deletion strains, locus YMR125W, strain sto1, hits give low values 0.932 | S. cerevisiae deletion strains, locus YMR129W, hits give low values 0.937 | S. cerevisiae deletion strains, locus YMR307W, strain GAS1, hits give low values 0.801 | S. cerevisiae deletion strains, locus YNL067W, strain RPL9B, hits give low values 0.963 | S. cerevisiae deletion strains, locus YNL071W, strain lat1, hits give low values 0.96 | S. cerevisiae deletion strains, locus YNL128W, strain TEP1, hits give low values 0.969 | S. cerevisiae deletion strains, locus YNL153C, strain GIM3, hits give low values 0.911 | S. cerevisiae deletion strains, locus YNL248C, strain rpa49, hits give low values 0.95 | S. cerevisiae deletion strains, locus YNL322C, strain KRE1 (second series), hits give low values 0.963 | S. cerevisiae deletion strains, locus YNR049C, strain mso1, hits give low values 0.923 | S. cerevisiae deletion strains, locus YOL012C, strain htz1 1.26 | S. cerevisiae deletion strains, locus YOR001W, strain rrp6, hits give low values 0.909 | S. cerevisiae deletion strains, locus YOR080W, strain dia2, hits give low values 0.961 | S. cerevisiae deletion strains, locus YOR184W, strain ser1, hits give low values 0.892 | S. cerevisiae deletion strains, locus YPL055C, strain LGE1, hits give low values 0.934 | S. cerevisiae deletion strains, locus YPL078C, strain atp4, hits give low values 0.939 | S. cerevisiae deletion strains, locus YPL106C, strain sse1, hits give low values 0.932 | S. cerevisiae deletion strains, locus YPR141C, strain kar3, hits give low values 1 | S. cerevisiae strains, strain wild type, hits give low values 0.925
active: S. cerevisiae deletion strains, locus YJR066W, strain TOR1, hits give low values 0.237 | S. cerevisiae deletion strains, locus YKL085W, strain MDH1 (second series), hits give low values 0.812 | S. cerevisiae deletion strains, locus YKL085W, strain MDH1, hits give low values 0.812 | S. cerevisiae deletion strains, locus YKL160W, strain elf1, hits give low values 0.879 | S. cerevisiae deletion strains, locus YKR001C, strain vps1, hits give low values 0.108 | S. cerevisiae deletion strains, locus YLL001W, strain dnm1, hits give low values 0.833 | S. cerevisiae deletion strains, locus YLL026W, hits give low values 0.892 | S. cerevisiae deletion strains, locus YLL041C, strain sdh2, hits give low values 0.926 | S. cerevisiae deletion strains, locus YLR027C, strain aat2, hits give low values 0.858 | S. cerevisiae deletion strains, locus YLR039C, strain RIC1, hits give low values 0.294 | S. cerevisiae deletion strains, locus YLR102C, strain apc9, hits give low values 0.905 | S. cerevisiae deletion strains, locus YLR113W, strain HOG1, hits give low values 0.176 | S. cerevisiae deletion strains, locus YLR221C, strain rsa3, hits give low values 0.856 | S. cerevisiae deletion strains, locus YLR258W, strain gsy2, hits give low values 0.842 | S. cerevisiae deletion strains, locus YLR262C, strain YPT6 (second series), hits give low values 0.662 | S. cerevisiae deletion strains, locus YLR262C, strain YPT6, hits give low values 0.183 | S. cerevisiae deletion strains, locus YLR268W, strain sec22, hits give low values 0.843 | S. cerevisiae deletion strains, locus YLR342W, strain FKS1, hits give low values 0.852 | S. cerevisiae deletion strains, locus YLR370C, strain arc18, hits give low values 0.608 | S. cerevisiae deletion strains, locus YLR371W, strain rom2, hits give low values 0.624 | S. cerevisiae deletion strains, locus YLR418C, strain cdc73, hits give low values 0.681 | S. cerevisiae deletion strains, locus YML032C, strain rad52, hits give low values 0.882 | S. cerevisiae deletion strains, locus YML120C, strain ndi1, hits give low values 0.847 | S. cerevisiae deletion strains, locus YML124C, strain tub3, hits give low values 0.887 | S. cerevisiae deletion strains, locus YMR205C, strain PFK2, hits give low values 0.79 | S. cerevisiae deletion strains, locus YMR223W, strain ubp8, hits give low values 0.838 | S. cerevisiae deletion strains, locus YMR231W, strain pep5, hits give low values 0.0726 | S. cerevisiae deletion strains, locus YNL183C, strain NPR1, hits give low values 0.143 | S. cerevisiae deletion strains, locus YNL209W, strain ssb2, hits give low values 0.916 | S. cerevisiae deletion strains, locus YNL233W, strain BNI4, hits give low values 0.861 | S. cerevisiae deletion strains, locus YNL250W, strain rad50, hits give low values 0.868 | S. cerevisiae deletion strains, locus YNL271C, strain bni1, hits give low values 0.814 | S. cerevisiae deletion strains, locus YNL298W, strain CLA4, hits give low values 0.439 | S. cerevisiae deletion strains, locus YNL307C, strain MCK1, hits give low values 0.862 | S. cerevisiae deletion strains, locus YNR052C, strain pop2, hits give low values 0.735 | S. cerevisiae deletion strains, locus YOL006C, strain TOP1, hits give low values 0.192 | S. cerevisiae deletion strains, locus YOL147C, strain pex11, hits give low values 0.884 | S. cerevisiae deletion strains, locus YOR061W, strain CKA2, hits give low values 0.642 | S. cerevisiae deletion strains, locus YOR069W, strain VPS5, hits give low values 0.797 | S. cerevisiae deletion strains, locus YOR070C, strain gyp1, hits give low values 0.9 | S. cerevisiae deletion strains, locus YOR083W, strain WHI5, hits give low values 0.855 | S. cerevisiae deletion strains, locus YOR106W, strain vam3, hits give low values 0.0692 | S. cerevisiae deletion strains, locus YOR136W, strain idh2, hits give low values 0.905 | S. cerevisiae deletion strains, locus YOR144C, strain elg1, hits give low values 0.885 | S. cerevisiae deletion strains, locus YOR231W, strain MKK1, hits give low values 0.201 | S. cerevisiae deletion strains, locus YOR265W, strain rbl2, hits give low values 0.897 | S. cerevisiae deletion strains, locus YOR270C, strain vph1, hits give low values 0.287 | S. cerevisiae deletion strains, locus YOR290C, strain snf2, hits give low values 0.863 | S. cerevisiae deletion strains, locus YOR316C, strain cot1, hits give low values 0.908 | S. cerevisiae deletion strains, locus YPL051W, strain arl3, hits give low values 0.721 | S. cerevisiae deletion strains, locus YPL240C, strain hsp82, hits give low values 0.922 | S. cerevisiae deletion strains, locus YPL256C, strain CLN2, hits give low values 0.265 | S. cerevisiae deletion strains, locus YPR119W, strain clb2, hits give low values 0.92 | S. cerevisiae deletion strains, locus YPR163C, strain tif3, hits give low values 0.538 | S. cerevisiae deletion strains, locus YPR167C, strain met16, hits give low values 0.865 | S. cerevisiae deletion strains, strain wtn01, hits give low values 0.815
